This passage reports potency estimated from few doses, EC50 and Kd results from PMC11062922 (Nature Chemical Biology, 2023).

Where two headings read alike, the source gives them in different places.

Usually EC50 stands for the concentration that produces a half-maximal response.

What all share (set-up): species or system human, MV4-11 + K-562 + COLO205 + SK-N-BE2 + OVCAR-8
One experiment deals with PRKD1. As to conditions: read-out: apparent Kd, n = 1.
The test system of a further experiment is AGK. As to conditions: read-out: apparent Kd, compound concentrations: 100 nM and 1000 nM (sheet 'Samples'), n = 1.
For the next experiment, the system named is ARAF. As to conditions: read-out: apparent Kd, compound concentrations: 100 nM and 1000 nM (sheet 'Samples'), n = 1.
A further experiment concerns BMPR1A. As to conditions: read-out: apparent Kd, n = 1.
Another experiment deals with BRAF. As to conditions: read-out: apparent Kd, compound concentrations: 100 nM and 1000 nM (sheet 'Samples'), n = 1.
The test system of the next experiment is DCK. As to conditions: read-out: apparent Kd, compound concentrations: 100 nM and 1000 nM (sheet 'Samples'), n = 1.
The test system of the next experiment is ERBB3. As to conditions: read-out: apparent Kd, compound concentrations: 100 nM and 1000 nM (sheet 'Samples'), n = 1.
The test system of the next experiment is FECH. As to conditions: read-out: apparent Kd, compound concentrations: 100 nM and 1000 nM (sheet 'Samples'), n = 1.
In the next experiment the test system is LIMK2. As to conditions: read-out: apparent Kd, n = 1.
Another experiment relates to MAP2K3. As to conditions: read-out: apparent Kd, compound concentrations: 100 nM and 1000 nM (sheet 'Samples'), n = 1.
A further experiment has as its system MAP3K12. As to conditions: read-out: apparent Kd, compound concentrations: 100 nM and 1000 nM (sheet 'Samples'), n = 1.
In another experiment the test system is MAP3K2. As to conditions: read-out: apparent Kd, compound concentrations: 100 nM and 1000 nM (sheet 'Samples'), n = 1.
For another experiment, the system named is MAP3K5. As to conditions: read-out: apparent Kd, compound concentrations: 100 nM and 1000 nM (sheet 'Samples'), n = 1.
The next experiment deals with PIK3C2B. As to conditions: read-out: apparent Kd, compound concentrations: 100 nM and 1000 nM (sheet 'Samples'), n = 1.
In the next experiment the test system is PYGL. As to conditions: read-out: apparent Kd, compound concentrations: 100 nM and 1000 nM (sheet 'Samples'), n = 1.
The subject of another experiment is SPR. As to conditions: read-out: apparent Kd, n = 1.
The subject of a further experiment is ZAK. As to conditions: read-out: apparent Kd, compound concentrations: 100 nM and 1000 nM (sheet 'Samples'), n = 1.
A further experiment has as its system PRKCA. As to conditions: compound concentrations:0.3nM, 1nM, 3nM, 10nM, 30nM, 100nM, 300nM, 1000nM,R2:0.94698851760637903,slope:2.0520697350296202,EC50 Standard Error, by the legend:Standard error of the EC50 estimation as provided by the drc package.
Another experiment relates to CSNK1D. As to conditions: compound concentrations:0.3nM, 1nM, 3nM, 10nM, 30nM, 100nM, 300nM, 1000nM,R2:0.90408083948088502,slope:1.4813297755061099,EC50 Standard Error, by the legend:Standard error of the EC50 estimation as provided by the drc package.
A further experiment deals with CSNK1E. As to conditions: compound concentrations:0.3nM, 1nM, 3nM, 10nM, 30nM, 100nM, 300nM, 1000nM,R2:0.89444069129231096,slope:0.86279178326481998,EC50 Standard Error, by the legend:Standard error of the EC50 estimation as provided by the drc package.
Where [1] appears, read: compound concentrations:100 nM and 1000 nM (sheet 'Samples').
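For EC50 in this document: competition pulldown with Kinobeads ε in cell lysates, inhibitor preincubated 45 min at 4 °C, bound kinases quantified by LC–MS/MS against DMSO control.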
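For Kd in this document: competition pulldown with Kinobeads ε in cell lysates, inhibitor preincubated 45 min at 4 °C, bound kinases quantified by LC–MS/MS against DMSO control.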

Turning to `CCn1c(-c2nonc2N)nc2c(-c3ccccc3)ncc(OCCCN)c21.CCn1c(-c2nonc2N)nc2c(-c3ccccc3)ncc(OCCCN)c21.O=C(O)C(F)(F)F.O=C(O)C(F)(F)F` [GSK260205A], the potency estimated from few doses with PRKD1 (compound concentrations: 100 nM and 1000 nM (sheet 'Samples'), CATDS: 2.9847294929188299E-2) is 1340 nM.

As for `Cn1ncc2c(N)ncnc21` [SKF-18267], the potency estimated from few doses in the experiment with AGK (CATDS: 3.9029734313372399E-3) was 1420 nM; in the experiment on ARAF (CATDS: 4.8255610001080402E-3) it was 874 nM; in the experiment on BMPR1A (compound concentrations: 100 nM and 1000 nM (sheet 'Samples'), CATDS: 5.9129989995003003E-3), 595 nM; with BRAF (CATDS: 3.54255463702716E-3), 1870 nM; with DCK (CATDS: 4.5565133541076702E-3), 987 nM; in the experiment with ERBB3 (CATDS: 3.9998602619286698E-3), 1340 nM. The potency estimated from few doses in the experiment on FECH (CATDS: 4.0094324755209198E-3) is 1330 nM; in the experiment on LIMK2 (compound concentrations: 100 nM and 1000 nM (sheet 'Samples'), CATDS: 3.7102033319592401E-3), 1630 nM; in the experiment on MAP2K3 (CATDS: 4.14742483783686E-3) it was 1220 nM; in the experiment on MAP3K12 (CATDS: 4.9126246890692504E-3), 843 nM; with MAP3K2 (CATDS: 4.2783500511549997E-3), 1140 nM; with MAP3K5 (CATDS: 4.32123334572214E-3), 1110 nM. The potency estimated from few doses in the experiment with PIK3C2B (CATDS: 6.2624130491241497E-3) is 539 nM; in the experiment on PYGL (CATDS: 4.6532954394714601E-3), 943 nM; with SPR (compound concentrations: 100 nM and 1000 nM (sheet 'Samples'), CATDS: 4.8201807384516803E-3), 876 nM; with ZAK (CATDS: 4.0930423662174304E-3), 1260 nM.

In the case of `O=C1NC(=O)C(N2CCc3ccccc32)=C1c1ccccc1Cl` [SB-373598], the potency estimated from few doses with PRKD1 (setting [1]) was 1580 nM.

Regarding `Cc1cccc(Nc2nc(N[C@H]3CCCC[C@H]3N)ncc2C(N)=O)c1.Cl` [GSK986310C], the EC50 in the experiment with PRKCA was 446 nM. In addition, the Kd in the experiment with PRKCA (read-out: apparent Kd) is 272 nM.

On to `Cl.NCc1ccc(-c2nc(-c3ccc(Cl)c(O)c3)c(-c3ccncc3)[nH]2)cc1` [SB-476429-A], for which the potency estimated from few doses in the experiment on SPR (setting [1]) is 32.3 nM. Moreover, the values for the 50% effective concentration (EC50) in the experiment on CSNK1D and in the experiment with CSNK1E were 300 nM and 642 nM, respectively. Further, the values for the Kd in the experiment with CSNK1D (read-out: apparent Kd) and in the experiment on CSNK1E (read-out: apparent Kd) were 300 nM and 642 nM, respectively.

For the molecule `CCn1c(-c2cccnc2O)nc2cnccc21` [SB-736715], the potency estimated from few doses in the experiment on DCK (CATDS: 1.18043457558384E-2) was 2290 nM; with PYGL (CATDS: 1.35129561389799E-2), 1630 nM.

For `O=C1N=C(NCCCc2ccccc2)S/C1=C\c1ccc2ncccc2c1` [RO4493941-000], the potency estimated from few doses in the experiment on FECH (CATDS: 5.9450857327724899E-2) is 1950 nM.

With `O=C(O)C(F)(F)F.O=C(O)C(F)(F)F.O=c1[nH]ccc2nc(N[C@@H]3CCCNC3)nc(Nc3ccc(S(=O)(=O)N4CCOCC4)cc3)c12.O=c1[nH]ccc2nc(N[C@@H]3CCCNC3)nc(Nc3ccc(S(=O)(=O)N4CCOCC4)cc3)c12` [GSK2177277A], the results for the potency estimated from few doses in the experiment with MAP2K3 (CATDS: 6.4169710439364001E-3) and with MAP3K2 (CATDS: 7.1783793001346102E-3) were 1550 nM and 889 nM, respectively.

As to `CC(C)Oc1ccc2c(-c3ccnc(Nc4ccc(N5CCN(C)CC5)cc4)n3)cnn2n1` [GW696155X], the potency estimated from few doses in the experiment on LIMK2 (setting [1]) is 883 nM.

Regarding `Cl.Cl.NC(CNC(=O)c1cc(Br)c(-c2ccnc3[nH]ccc23)s1)c1ccccc1.NC(CNC(=O)c1cc(Br)c(-c2ccnc3[nH]ccc23)s1)c1ccccc1` (stereo not shown) [GSK1322949A], the potency estimated from few doses in the experiment on AGK (CATDS: 3.3484364918531399E-2) was 953 nM; in the experiment with ARAF (CATDS: 6.3043035692660204E-2), 316 nM; with MAP3K12 (CATDS: 3.2066551551393298E-2), 1040 nM.

With `CNCc1ccc(-c2cc(-c3nc(-c4ccc(S(=O)(=O)C(C)C)cc4)cnc3N)on2)cc1` [VE-822], the potency estimated from few doses with BMPR1A (setting [1]) was 764 nM.

Turning to `CNc1nccc(-c2ccc3c(N)n[nH]c3c2)n1` [GSK2206003A], in the experiment on ERBB3 (CATDS: 5.0565668903585798E-2), the potency estimated from few doses is 1580 nM.

Regarding `CNCC1CCn2c(c(C3=C(c4cn(C)c5ccccc45)C(=O)NC3=O)c3ccccc32)C1` (stereo not shown) [RO0318676-000], the potency estimated from few doses in the experiment on BRAF (CATDS: 2.6106742003508401E-2) was 2340 nM.

`CC(C)N1CC(=O)N(C)c2cnc(Nc3cccc(S(=O)(=O)CCN4CCOCC4)c3)nc21` [BI00009348]: the potency estimated from few doses in the experiment on MAP3K5 (CATDS: 5.27372855942096E-2) is 1550 nM; in the experiment with ZAK (CATDS: 5.0114665499168799E-2) it was 1820 nM.

For the molecule `CCC(CC)(CC)n1cnc2c(N)ncnc21` [SKF-97620], the potency estimated from few doses in the experiment on PIK3C2B (CATDS: 4.5061031673298398E-2) was 395 nM.
